Measurements reported in the supplement of paper PMC6555819.

How the values were obtained:
Assay in all cases: PBM binding z-score (relative to random genomic background probes); higher = stronger binding; sequences stand for … in GC…GCGATTGACAGCGTAGAATGAAGG
[1] = test system: PPARg:RXRa DBDmut IVT, anti-RXR (DBD mutation: RXRa K156A/R161A, NR concentration 270 nM, RXRa partner concentration 90 nM)
How it was run: (§1)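 Binding buffer was PBS pH 7.4 with 2% milk, 0.02% Triton X-100, 1 mM DTT, 0.2 mg/mL BSA and 0.4 mg/ml salmon testes DNA. In it, ligand-free nuclear receptor dimers were incubated 1 h on custom Agilent 4×180K protein-binding microarrays carrying double-stranded probes. Antibodies against each partner (one per run) detected binding, and z-scores were calculated against random background probes after regression normalization of scanned fluorescence.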

[2] = test system: PPARg:RXRa IVT, anti-PPARg (NR concentration 270 nM, RXRa partner concentration 90 nM)
How it was run: as §1

[3] = test system: PPARg DBDmut:RXRa IVT, anti-PPARg (DBD mutation: PPARg1 K132A/R137A, NR concentration 270 nM, RXRa partner concentration 90 nM)
How it was run: as §1

[4] = test system: PPARg DBDmut IVT, anti-PPARg (DBD mutation: PPARg1 K132A/R137A, NR concentration 270 nM)
How it was run: as §1

[5] = test system: PPARg homodimer (NR concentration 180 nM)
How it was run: as §1

[6] = test system: PXR:RXRa (NR concentration 270 nM, RXRa partner concentration 90 nM)
How it was run: as §1

[7] = test system: PXR homodimer (NR concentration 270 nM)
How it was run: as §1

[8] = test system: RARa:RXR (NR concentration 270 nM, RXRa partner concentration 90 nM)
How it was run: as §1

[9] = test system: RARa homodimer (NR concentration 270 nM)
How it was run: as §1

[10] = test system: RARb:RXRa (NR concentration 270 nM, RXRa partner concentration 90 nM)
How it was run: as §1

[11] = test system: RARb homodimer (NR concentration 270 nM)
How it was run: as §1

[12] = test system: RARg:RXRa (NR concentration 270 nM, RXRa partner concentration 90 nM)
How it was run: as §1

[13] = test system: RARg homodimer (NR concentration 270 nM)
How it was run: as §1

[14] = test system: RXRa DBDmut IVT, anti-RXR (DBD mutation: RXRa K156A/R161A, NR concentration 90 nM)
How it was run: as §1

[15] = test system: RXRa homodimer (NR concentration 180 nM)
How it was run: as §1

[16] = test system: THRa:RXRa (NR concentration 90 nM, RXRa partner concentration 90 nM)
How it was run: as §1

[17] = test system: THRa homodimer (NR concentration 90 nM)
How it was run: as §1

[18] = test system: VDR homodimer (NR concentration 270 nM)
How it was run: as §1

Sequence	PBM binding z-score [1]	PBM binding z-score [2]	PBM binding z-score [3]	PBM binding z-score [4]	PBM binding z-score [5]	PBM binding z-score [6]	PBM binding z-score [7]	PBM binding z-score [8]	PBM binding z-score [9]	PBM binding z-score [10]	PBM binding z-score [11]	PBM binding z-score [12]	PBM binding z-score [13]	PBM binding z-score [14]	PBM binding z-score [15]	PBM binding z-score [16]	PBM binding z-score [17]	PBM binding z-score [18]
AGCCAAAGTTCACTAGGTAACGTAAGATTCAGCT	2.5	4.42	0.974	0.266	2.28	3.96	2.4	2.78	0.158	4.68	3.85	4.99	5.83	4.29	3.74	1.91	-0.25	3.46
CGGACTAGGTCATCCAGGACAGTGAATACATTGA	7.5	7.58	1.52	0.792	1.9	1.59	0.944	1.89	0.179	3.49	2.76	3.66	4.36	1.7	2.43	3.48	1.79	1.59
ACTAGTTGGTCAGCTGAGCTCACACACAATTCGG	0.771	0.632	0.319	0.574	-0.1	-0.455	-0.49	-0.357	-0.333	0.363	0.0845	-0.0715	0.577	0.194	-0.234	0.0887	-0.346	-0.289
CGAGCGAGGGCATGAGTTGATAGCAAATGCCGAT	0.598	0.064	-0.548	-1	-0.175	0.544	-0.137	0.536	-0.541	2.03	0.657	1.14	1.22	2.15	1.19	0.963	-0.509	1.46
TCCTGTAGATCAAAGGTTAAGAAAGCCGAAGCCT	1.82	3.04	-0.37	0.441	1.34	1.72	-0.679	2.85	-0.272	1.78	1.39	1.89	0.87	0.61	3.17	1.24	-0.54	-0.182
ACTAGTAGTTGACTTAGGGCAACCGATACGACGC	-0.00679	0.335	0.301	0.391	-0.372	-0.0724	-0.195	0.555	0.281	0.593	0.773	0.36	0.487	-0.14	0.393	1.44	-0.151	-0.0873
TGTCAAAGTTCAAAGGTAGCGTAAGTATCCACAC	0.0975	4.06	0.876	0.963	-0.119	5.11	3.16	4.97	0.73	5.09	3.86	5.84	5.8	4.41	6.07	2.76	-0.0719	3.39
AGTCAATGTTCACTAGGTAACGTAAGATTCAGCT	1.92	2.92	1.08	0.776	0.288	-0.0899	-0.202	-0.181	-0.0197	0.143	0.00708	0.177	0.455	0.313	0.0273	0.29	0.282	-0.164
AGAATGAGGTTCTTAAGATCAGGGAATTGCGGTC	0.324	0.283	0.378	-0.225	-0.0988	-0.118	-0.179	-0.0748	-0.832	0.0675	-0.377	-0.106	-0.186	0.301	-0.00148	0.365	0.000852	-0.0897
CAAACTAGGTCAAAGGCCAAAGTCGAGCCAACCA	7.91	8.52	1.47	0.202	1.73	2.9	0.159	4.68	0.255	4.31	3.34	5.06	4.83	1.8	4.98	3.05	0.429	0.659
GCGACTGGGGCATCAGCAGGCTACCATAACTTAA	4.01	2.87	-0.343	-1.56	-0.243	-0.692	-0.801	-0.592	-1.13	0.346	0.21	-0.0453	0.15	-0.185	-0.168	-0.0992	0.158	-0.693
ATATGTAGGTTAGCTGGGGTCAATCAGACTAGGC	6.88	6.36	2.08	1.26	2.34	6	1.44	5.08	1.21	3.04	3.82	4.3	3.37	1.26	5.42	5.12	2.82	3.44
CGAACTAGGTCAGCACAGGACAGTGAAGGATGAT	7.7	7.61	0.871	0.245	1.37	1.42	-0.395	1.03	0.213	3.65	2.69	3.27	4.34	0.563	1.68	3.81	0.48	-0.111
TTACCAAGGTAAAGGTCGTTGATCCCTCTGTAGA	0.8	3.8	1.13	0.564	1.72	2.59	0.148	2.98	-0.24	2.14	2.13	1.95	1.08	0.533	2.7	2.48	0.667	1.55
